Screening results: PubChem BioAssay, National Center for Advancing Translational Sciences (NCATS)
KB-V1 cytotox – qHTS assay for MDR1-selective chemotherapeutics: Primary screen using the drug-selected MDR subline cells KB-V1. Potency, µM (highest dose often 46.1 µM), usual class: cytotoxic. actives 3.4% (n = 400,000). AID 1347076, 2019. KB-V1 MDR cells viability, CellTiter-Glo, 72 h; further: potency means the concentration at half of the fitted maximal effect; nearly all actives have a fitted effect of over 60% in size
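Cells of the MDR subline KB-V1 are plated, dosed with compound at multiple concentrations, and incubated 72 h at 37 degrees C; CellTiter-Glo is then added and luminescence read after 10 min.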
A549 tox – Nrf2 qHTS screen for inhibitors: counterscreen for cytotoxicity | actives 0.16% (n = 390,000) | A549 ARE-Fluc cells, CellTiter-Fluor viability, 18-24 h | Potency, µM (doses to about 46 µM), for the others: at the top dose activity change, negative = cytotoxicity, usual class: inhibitors; further: potency means the concentration at half of the fitted maximal effect
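A549 ARE_Fluc cells in 5% FBS OPTI-MEM were exposed to compounds in concentration-response for 18-24 h at 37 deg C. Viability was read by CellTiter-Fluor fluorescence (Ex 405/Em 525) after 30 min, before the luciferase read.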
Giardia killer – Small Molecules that selectively kill Giardia lamblia: qHTS | Giardia lamblia trophozoite viability | activity change, % at 7.66 µM, hits read low | actives 0.15% (n = 340,000); in the data active means activity change below about -80%; inconclusive means between about -30% and that limit;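 further: parasites exposed to compound for two days anaerobically before the ATP read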
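Viability, read as ATP luminescence: trophozoites at 100 cells/well, compound added, 48 hrs anaerobic at 37 deg C, then 15-30 min room-temperature development before reading.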
PI4K2A inh – qHTS for small molecular inhibitors of PI4K2A. Phosphatidylinositol 4-kinase type 2-alpha (Homo sapiens), Q9BTU6. purified PI4K2A, ADP-Glo luminescence, 1 h; hits give low values. activity change, negative = inhibition, % at 76.9 µM. actives 0.13% (n = 420,000). AID 1346378, 2018; in the data active means activity change below about -50%; inconclusive means mostly about -30% to -49%;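 further: -100% = wells without enzyme as full effect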
Target sequence (Q9BTU6 whole entry, looked up): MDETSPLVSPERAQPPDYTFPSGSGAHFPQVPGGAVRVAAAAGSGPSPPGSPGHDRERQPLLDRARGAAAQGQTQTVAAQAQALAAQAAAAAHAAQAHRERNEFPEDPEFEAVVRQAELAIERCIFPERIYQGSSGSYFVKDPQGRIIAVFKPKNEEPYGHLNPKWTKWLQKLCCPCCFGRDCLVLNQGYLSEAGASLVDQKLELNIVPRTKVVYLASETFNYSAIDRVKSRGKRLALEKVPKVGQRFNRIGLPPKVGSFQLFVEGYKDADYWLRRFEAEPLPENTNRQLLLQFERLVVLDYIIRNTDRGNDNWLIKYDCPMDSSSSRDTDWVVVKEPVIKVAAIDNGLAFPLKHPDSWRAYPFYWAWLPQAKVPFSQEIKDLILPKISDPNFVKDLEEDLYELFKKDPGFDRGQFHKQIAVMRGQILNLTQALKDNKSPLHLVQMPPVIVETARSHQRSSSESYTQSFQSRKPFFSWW
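Compounds are screened against recombinant PI4K2A using PI as substrate and ATP, the latter dispensed at 300 microM. Reactions run one hour at ambient temperature before ADP-Glo detection; full inhibition defined by wells lacking enzyme.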
KB-3-1 cytotox – qHTS assay for MDR1-selective chemotherapeutics: Primary screen using the parental adenocarcinoma cell KB-3-1; KB-3-1 viability, CellTiter-Glo ATP luminescence, 72 h; Potency, µM (titrated, usually from 46.1 µM), usual class: cytotoxic; actives 1.4% (n = 400,000); further: potency means the concentration at half of the fitted maximal effect; nearly all actives have a fitted effect of over 60% in size
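KB-3-1 parental drug-naive adenocarcinoma cells in DMEM/10% FBS, incubated 72 h at 37 C with pin-transferred compounds across a concentration series. Viability by CellTiter-Glo luminescence; concentration-response curves fitted after normalization.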
Nrf2 inh – Nrf2 qHTS screen for inhibitors; A549 ARE-Fluc reporter, luciferase luminescence, 18-24 h; Potency, µM (titrated, usually from 46 µM), for the others: at the highest dose activity change, negative = inhibition, usual class: inhibitors; actives 2.1% (n = 360,000); further: potency means the concentration at half of the fitted maximal effect; nearly all actives have a fitted effect of over 60% in size
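Nrf2 activity is the BugLite luminescence, read 15 min after reagent at room temperature, following CellTiter-Fluor cytotoxicity readout (30 min, 37C). Compound titrations were applied for 18-24 h to 5000 A549 ARE_Fluc cells/well in 5% FBS OPTI-MEM.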
* marks the source's active call; other numbers are inactive results; i = inactive; ? = inconclusive; · = not tested or not shown. Compounds with a hit are over-represented: about 5.7% of the library has one in this group of screens. Unless noted, the call rests on the fitted dose curve; in most records, active means well fitted curve in the direction sought with a large enough effect; inconclusive means small, poorly fitted or top-dose-only effect, or another doubt; inactive means no such curve, though single readings can be large; an effect the other way counts as inactive or inconclusive. Unless noted, on the % scale 0 is the no-effect control and ±100 the full control effect.

SMILES | KB-V1 cytotox | A549 tox | Giardia killer | PI4K2A inh | KB-3-1 cytotox | Nrf2 inh
COC(=O)[C@H](CC(C)C)N(Cc1ccccc1)S(=O)(=O)N(Cc1ccccc1)[C@@H](CC(C)C)C(=O)OC | ? | -0.3% | -16.0 | 3.7 | ? | -10.0%
O=C1NC(=S)N/C1=C/c1ccc2c(c1)OCO2 | ? | ? | 13.5 | -2.3 | ? | 13µM*
Cc1cccc(NC(=O)C(=O)NNC(=O)c2ccc(C(C)(C)C)cc2)c1 | ? | 6.51µM* | -19.0 | 3.6 | i | ?
C#CCN1C(=O)C(O)(CC(=O)c2ccc(OC)c(OC)c2)c2ccccc21 (configuration not stated) | 18.4µM* | -5.8% | -9.8 | 0.0 | ? | -19.2%
COC(=O)[C@@]12C[C@@H](CC(=O)NCC3CCCCC3)C(=O)N(Cc3cccc4ccccc34)C1=CCC(C)(C)C2 | 20.6µM* | · | · | 1.7 | ? | ·
O=S(=O)(/C=C/C=C/S(=O)(=O)c1ccccc1)c1ccccc1 | i | ? | 11.6 | 6.8 | 6.51µM* | 25.9µM*
COc1ccc(NC(=O)CCCNC(=O)Cn2cnc3sc4c(c3c2=O)CCCC4)c(OC)c1 | 20.6µM* | -1.3% | -1.9 | 2.0 | i | -8.9%
Cc1cccc(OCCNC(=O)CCNS(=O)(=O)c2ccc3ccccc3c2)c1 | 18.4µM* | -3.3% | -22.1 | -7.0 | i | -8.0%
COc1ccc(-c2nc3ccccn3c2NCc2ccc3c(c2)OCO3)cc1 | ? | 10.1% | 5.7 | -9.9 | i | 29.6%
O=c1[nH]c2ccc(Cl)cc2c(-c2ccccc2)c1N1CCN(c2ccccn2)CC1 | 13µM* | -3.2% | 7.3 | -1.1 | i | -18.7%
O=c1cc(C(Cl)(Cl)Cl)oc2c1ccc1ccccc12 | i | ? | -13.1 | -2.6 | ? | 20.6µM*
O=C1CC(c2ccccc2)=Nc2ccc(Br)cc2N1 | 14.6µM* | -0.2% | -1.2 | -0.3 | ? | -4.9%
COc1ccc2cc(C(=O)N/N=C/c3sc4ccccc4c3O)ccc2c1 | 23.1µM* | ? | -1.4 | -4.3 | 13µM* | ?
Cc1ccsc1CCN1C(=O)N(c2ccc(F)cc2)C(=O)C1CC(=O)Nc1ccccc1 (configuration not stated) | i | -17.0% | · | -2.1 | i | -18.7%
O=C(C(=Cc1ccccc1)CN1CCCCC1)c1ccccc1 | ? | ? | -13.9 | 15.5 | 5.17µM* | ?
CCN(Cc1ccccc1)c1ccccc1 | i | -5.5% | 6.9 | 3.3 | i | 2.9%
COc1cccc(NC(=O)C2(C)CCN2Cc2cccc(OC)c2F)c1 (configuration not stated) | i | · | · | -1.5 | i | ·
O=C(NCC(c1ccc2c(c1)OCO2)N1CCOCC1)c1ccc(F)cc1 (configuration not stated) | i | -0.1% | · | 1.1 | i | ·
COCC(C)n1c(C)cc(C(=O)COC(=O)c2cc(=O)[nH]c3ccccc23)c1C (configuration not stated) | 20.6µM* | 3.4% | ? | -3.2 | i | ?
Cc1cc2[nH]c3c4ccccc4nc(C)c3c2cc1C | ? | ? | -25.4 | 1.6 | 10.3µM* | ?
N#CCc1c(C#N)c(N)nc(N2CCN(c3ccc(F)cc3)CC2)c1C#N | 11.6µM* | -1.2% | 0.8 | 13.8 | ? | ?
CCN(C(=O)CSc1nc2nc(C)cc(C)n2n1)c1cccc(C)c1 | 23.1µM* | 21.3% | -11.8 | 3.9 | i | -17.7%
C1=Cc2ccccc2/C1=C\c1ccc2c(c1)OCO2 | i | · | · | · | i | ·
COc1ccc(OC)c(-c2nnc3n2N=C(c2c(OC)cccc2OC)CS3)c1 | · | 2.5% | · | · | · | 10.6%
CC(=O)c1ccc(O)c(C(N)=O)c1 | · | · | · | 1.1 | · | ·
SMILES | KB-V1 cytotox | A549 tox | Giardia killer | PI4K2A inh | KB-3-1 cytotox | Nrf2 inh
CCC1CCc2sc(C(=O)Nc3cc(S(=O)(=O)N4CCOCC4)ccc3OC)cc2C1 (configuration not stated) | · | · | · | 1.2 | · | ·
COC(=O)[C@]12C[C@H](CC(=O)N3CCN(C(=O)C4CC4)CC3)C(=O)N(Cc3ccc(Cl)cc3Cl)C1=C[C@H](C1CCCC1)O[C@@H]2C | · | · | · | -0.4 | · | ·
c1ccc(Cn2sc(=Nc3ccccc3)nc2-c2ccccc2)cc1 | i | 12.2% | -7.5 | · | ? | 27.1%
CCOc1ccccc1C(=O)N(Cc1cc(OC)c(OC)c(OC)c1)c1ccccn1 | ? | 2.1% | · | 1.9 | i | -7.7%
CCC[C@H]1[C@@H](OC(=O)NC(CC)CC)CC[C@@]23CCCN2C(=O)CCC[C@@H]13 | · | · | · | -0.9 | · | ·
CCOC(=O)c1ccccc1NC(=O)c1cnc(N2CCOCC2)c2ccccc12 | i | -18.1% | · | -1.7 | i | ·
Cc1ccc2c(CN3CCCCC3)cc(=O)oc2c1C | i | -1.2% | 2.0 | 2.8 | i | 29.9%
C=C1C(=O)C2=CC1CCC(=O)C1(C)CCC(OC(C)=O)C(C)(C)C1CC2O (configuration not stated) | 6.51µM* | ? | -12.1 | 0.9 | 8.2µM* | 14.6µM*
CCC(=O)N1CCc2cc(S(=O)(=O)CCC(=O)N3CCN(c4ccc(Cl)cc4)CC3)ccc21 | i | 1.0% | -6.3 | 4.3 | i | 16.4µM*
CC(C)C[C@H](NC(=O)OC(C)(C)C)C(=O)N[C@@H](CO)[C@H](O)[C@@H]1C[C@@H]1C(=O)NC1CCCCC1 | 10.3µM* | -0.3% | -26.8 | -3.5 | i | 17.0%
Cc1ccc(-c2csc(NCCn3c(-c4ccncc4)nc4cc(C(F)(F)F)ccc43)n2)cc1 | i | -0.1% | 10.2 | -6.1 | ? | -5.9%
CC(C)C(=O)Nc1nc(-c2ccc(S(=O)(=O)N3CCOCC3)cc2)cs1 | · | 4.9% | -4.3 | 0.0 | · | 8.1%
CC(=O)Nc1cccc(-c2ccnc3c2CC(C(=O)NCc2ccc(F)c(F)c2)O3)c1 (configuration not stated) | ? | · | · | 1.8 | 7.31µM* | ·
CCS(=O)(=O)c1ccc(N=Nc2ccc(O)c3ncccc23)c(OC)c1 | ? | 18.4µM* | 17.7 | -13.7 | 14.6µM* | ?
CC(C)OC(=O)c1cn(-c2ccccc2)nc1-c1ccc2c(c1)OCCO2 | 7.31µM* | -6.2% | 8.1 | -4.4 | i | ?
Cc1cc(N2CCN(S(=O)(=O)c3ccc(Cl)c(Cl)c3)CC2)c2ccccc2n1 | ? | -3.0% | -4.3 | -2.5 | 20.6µM* | 23.1µM*
N#CCC[C@H]1CC[C@]2(CCCN(Cc3ccc(Br)cc3)C2)O1 | · | · | · | -2.9 | · | ·
COc1ccc2nc3n(c(=O)c2c1)-c1cc2ccccc2cc1C(=O)NC3Cc1ccccc1 (configuration not stated) | ? | · | · | -0.2 | 11.6µM* | ·
Cc1ccc(C(=O)c2cc(O)c(O)c([N+](=O)[O-])c2)cc1 | · | · | · | 0.1 | · | ·
